High-throughput results from PubChem.
CYP2C9 inh – blocks human cytochrome P450 2C9 | P11712 | inhibition, % at 5 µM | 96,000 compounds, 20% hits | CYP2C9 Supersomes, luciferin-H conversion, luminescence;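 active means blocking of liver enzyme CYP2C9 beyond about 50% at 5 µM, limit read from the data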
CYP2C19 act – activators of human cytochrome P450 2C19; 96,000 tested, under 10 active; recombinant CYP2C19, luciferin-H EGE luminescence; stronger effect = higher value; 0 = fully inhibited enzyme, 1 = untreated enzyme; activation factor at 5 µM; AID 1025;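 active means activation factor of at least 2 at 5 µM in the primary screen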;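 further: 0 = wells with 2.5 mM tranylcypromine and 1 = vehicle-only wells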
Target sequence (P33261 whole entry, looked up): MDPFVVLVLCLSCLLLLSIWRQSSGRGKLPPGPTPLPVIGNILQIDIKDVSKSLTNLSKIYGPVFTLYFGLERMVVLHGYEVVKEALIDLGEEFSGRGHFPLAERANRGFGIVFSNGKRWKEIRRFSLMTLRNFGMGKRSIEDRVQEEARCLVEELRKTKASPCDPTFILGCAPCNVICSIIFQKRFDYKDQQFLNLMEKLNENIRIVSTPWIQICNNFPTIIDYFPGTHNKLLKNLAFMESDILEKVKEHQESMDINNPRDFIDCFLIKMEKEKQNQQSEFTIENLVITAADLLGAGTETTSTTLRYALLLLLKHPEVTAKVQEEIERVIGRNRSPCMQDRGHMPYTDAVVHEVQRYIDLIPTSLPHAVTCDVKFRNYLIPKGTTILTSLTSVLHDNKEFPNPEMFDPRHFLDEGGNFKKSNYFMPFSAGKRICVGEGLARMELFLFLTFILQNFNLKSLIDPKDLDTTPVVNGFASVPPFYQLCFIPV
CYP2C9 act – CYP2C9 (human) activation; recombinant CYP2C9, luciferin-H conversion, luminescence; stronger effect = higher value; factor 1 = untreated enzyme, 0 = blocked; activation factor at 5 µM; AID 1024; P11712; 96,000 compounds, 1.4% hits;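 active means activation factor of 2 or more for CYP2C9 at a 5 µM dose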;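 further: 0 = sulfaphenazole-blocked wells and 1 = vehicle-only wells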
CYP2C19 inhib – inhibitors of human CYP2C19; 96,000 compounds, 21% hits; CYP2C19 Supersomes, luciferin-H EGE luminescence, 30 min; inhibition, % at 5 µM; P33261;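 active means CYP2C19 inhibition above a set limit at 5 µM in the primary screen, cut at about 50% in these data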;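 further: plate controls were negative control wells for no effect and 2.5 mM tranylcypromine positive control for full effect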
sEH inhibitor – inhibitors of human soluble epoxide hydrolase. recombinant human sEH enzymatic activity assay. inhibition, % at 2 µM. 91,000 compounds, 0.34% hits; in the data active means inhibition above about 80%
sEH activator – soluble epoxide hydrolase (human) activation; activation, % at 2 µM; P34913; AID 717; purified human sEH enzymatic activity, activator screen; 91,000 compounds, 0.04% hits; in the data active means activation above about 37%
An asterisk follows results filed as active; . = no result given. Shown are actives, neighbours in structure and some others; about 27% of the full set was active somewhere.

SMILES	CYP2C9 inh	CYP2C19 act	CYP2C9 act	CYP2C19 inhib	sEH inhibitor	sEH activator
CCOC(=O)N1CCN(S(=O)(=O)c2cccs2)CC1	24.2	0.4	0.8	56.9*	0.0	1.3
COc1ccc(S(=O)(=O)Nc2cc(C)nn2-c2ccccc2)cc1	97.9*	0.8	0	18.1	8.4	-7.6
Cc1ccc(NC(=O)c2c(C)noc2C)cc1	2.9	0.9	1	5.0	5.0	-4.1
O=C(N/N=C1\CCCc2ccccc21)c1ccccc1[N+](=O)[O-]	.	.	.	.	-1.4	2.1
COc1ccc(NC(=O)CN2CCN(CC(=O)Nc3ccccc3Cl)CC2)cc1	49.2	0.2	0.5	85.0*	2.0	-1.7
CCc1c(C#N)c(N)nc(SCC(=O)OCc2ccccc2)c1C#N	7.3	0.9	0.9	6.1	5.8	-7.0
COC(=O)C(C(=O)Nc1ccccc1C)C1CCCC1 (stereo unspecified)	8.9	0.4	0.9	63.7*	15.5	-12.1
COc1ccc(S(=O)(=O)N(CC(=O)N/N=C/c2cccs2)c2ccc(C)cc2)cc1OC	46.9	0	0.5	99.2*	5.9	-4.1
C#CCOC(=O)CCC(=O)NCCc1ccccc1	26.3	0.3	0.7	67.3*	.	.
COC(=O)c1ccc(CSc2nnc(NC(=O)C3CCCO3)s2)cc1 (stereo unspecified)	70.4*	0.7	0.3	31.9	0.1	-2.1
COc1ccc(OC)c(S(=O)(=O)Nc2ccc(C)c(C)c2)c1	83.8*	0	0.2	99.0*	-4.8	2.3
COC(=O)c1ccccc1NC(=O)CN1CCC(NC(=O)c2ccccc2C)CC1	53.9*	0.2	0.5	82.4*	2.8	-4.2
CC1CN(C2CCN(C(=O)COc3ccc(Cl)cc3)CC2)CC(C)O1 (stereo unspecified)	2.8	0.9	1	8.8	-11.1	10.4
COc1ccc(C(c2nnnn2C(C)(C)C)N2CCN(C)CC2)cc1OC (stereo unspecified)	-6.4	1	1.1	-4.1	.	.
COc1cccc(-c2cc(C(=O)N3C(C)CCCC3C)no2)c1 (stereo unspecified)	-55.4	0.6	1.6	43.9	-0.3	1.7
COC(=O)C1=C(C)OC(N)=C(C#N)C1c1ccco1 (stereo unspecified)	.	.	.	.	-8.2	9.7
Fc1ccc(NCc2cn3ccccc3n2)cc1	29.4	0.2	0.7	84.3*	6.0	-3.2
COc1ccccc1CNc1ccc(N2CCOCC2)c(C(=O)O)c1	-4.4	1.1	1	-8.8	-1.2	-0.6
CCOC(=O)c1ccc(Cn2c(-c3ccccc3)nnc2-c2ccccc2)o1	58.3*	0.7	0.4	30.8	1.2	2.1
CCS(=O)(=O)Nc1cc(-c2nc3cccnc3s2)ccc1C	16.7	1	0.8	-0.6	12.9	-9.7
CCn1c(=O)n(CC)c2cc(S(=O)(=O)N3CCC(c4ccccc4)CC3)ccc21	68.2*	0.7	0.3	32.8	3.2	-2.0
O=C(CNS(=O)(=O)c1ccc(F)cc1)N1CCN(c2ccccc2)CC1	-8.3	0.8	1.1	17.6	11.9	-9.3
CS(=O)(=O)NCCSCc1c(Cl)cccc1Cl	62.9*	0.7	0.4	25.8	-16.9	16.2
COc1ccc(NC(=O)CN2CCN(CC(=O)Nc3ccccc3F)CC2)cc1OC	20.4	0.8	0.8	19.4	2.2	-1.0
CC(C)NC(=O)CSc1nnc(-c2ccc(C(C)(C)C)cc2)n1C	.	.	.	.	0.4	-2.3
SMILES	CYP2C9 inh	CYP2C19 act	CYP2C9 act	CYP2C19 inhib	sEH inhibitor	sEH activator
COc1nc(NS(=O)(=O)c2ccc(C)cc2)nc(C)c1Cl	71.0*	0.3	0.3	68.0*	4.8	-4.8
Cc1nc(N2CCC(C)CC2)c2oc3ccccc3c2n1	69.9*	0.3	0.3	66.6*	2.0	-0.1
O=C(Nc1ccc(Cl)cn1)c1ccc(-c2ccc(Cl)c(Cl)c2)o1	.	.	.	.	1.0	1.8
O=C(CN(CCc1ccccc1)C(=O)CNS(=O)(=O)c1ccccc1)NCc1ccco1	10.2	0.8	0.9	19.7	15.2	-15.8
CCC(Sc1nnc2c3ccccc3n(CC)c2n1)C(=O)Nc1sc2c(c1C#N)CCCC2 (stereo unspecified)	51.9*	0.6	0.5	37.6	1.3	-2.2
CCCCNC(=O)Nc1ccnn1C1CCCCC1	15.1	0.4	0.8	56.8*	.	.
COC(=O)c1cc(OC)c(OC)cc1NC(=S)N1CCN(c2ccccc2)CC1	53.8*	0	0.5	99.9*	-6.8	4.8
COc1ccc2c(c1)NC1(O)c3ccccc3C(=O)C21O (stereo unspecified)	-49.5	1.1	1.5	-9.4	-6.5	8.0
CCN1CCc2c(C#N)c(NCc3ccccc3)nc(N(CC)CC)c2C1	45.4	0.8	0.5	17.0	-6.6	6.5
O=C(NCc1ccco1)c1ccc(CS(=O)(=O)c2cccc(C(F)(F)F)c2)o1	2.4	0.7	1	33.3	-5.8	8.0
Cc1cc(NC(=O)C2(c3ccccc3)CCCC2)no1	29.0	0.6	0.7	42.0	-13.6	15.9
CC(=O)N(Cc1cccnc1)Cc1cc2ccccc2[nH]c1=O	19.2	0.6	0.8	36.5	.	.
O=C(Nc1ccccc1)OC(CN1CCCCC1)C(F)(F)F (stereo unspecified)	23.1	0.6	0.8	43.2	1.3	-2.5
Cc1ccc(-c2nnc(SCC(=O)CC(=O)Nc3ccccc3)n2-c2ccccc2)cc1	19.9	1	0.8	2.7	14.9	-12.5
CCN(CC)S(=O)(=O)c1ccc2c(c1)nc(SCn1nnc3ccccc3c1=O)n2CC	68.1*	0.8	0.3	19.8	12.9	-11.7
CCOc1cc(NC(=O)c2ccccc2C)c(OCC)cc1NC(=O)C1=Cc2ccccc2OC1	11.7	0.9	0.9	13.5	-9.4	9.4
COc1ccc(-c2cc(-c3cc(F)ccc3O)[nH]n2)cc1OC	-6.6	1.1	1.1	-10.4	5.3	-5.1
COc1ccccc1NC(=O)C(CC(C)C)NC(=O)C1CCCCC1 (stereo unspecified)	25.9	0.5	0.7	50.8*	-1.9	-0.5
Cc1ccc(S(=O)(=O)N2CCOCC2)cc1NC(=O)COC(=O)CSc1ccc(Br)cc1C	-34.8	0.6	1.3	41.0	8.5	-7.2
CCOc1ccc(NC(=O)N(C2CCCCC2)C(C)c2ccncc2)cc1 (stereo unspecified)	68.4*	0.4	0.3	62.8*	0.1	-0.5
COc1ccccc1OCC(=O)Nc1oc(-c2ccccc2)c(-c2ccccc2)c1C#N	85.3*	0.7	0.1	34.5	9.0	-7.8
CCC(C)(C)n1nnnc1C(c1ccc(OC)c(OC)c1)N1CCN(c2cccc(OC)c2)CC1 (stereo unspecified)	86.4*	0.4	0.1	55.9*	6.7	-6.4
CN(Cc1ccccc1)C(=O)CCS(=O)(=O)c1ccc2c(c1)n(C)c(=O)c(=O)n2C	5.3	1	0.9	4.1	.	.
CCOC(=O)c1[nH]c2ccc(C)cc2c1NC(=O)CN1CCCCC1	29.6	0.4	0.7	60.1*	6.3	-6.2
Cc1cc(Cl)ccc1OC(C)C(=O)Nc1ccccc1N1CCOCC1 (stereo unspecified)	96.9*	0.1	0	90.0*	4.4	-3.9
